# Tests used:
# Test in all cases: DAPPL (digital affinity profiling via proximity ligation, sequencing); 10 mM Tris-HCl pH 7.5, 50 mM NaCl, 1 mM DTT, 4% glycerol, room temperature, 30 min; GST-TFs on glutathione beads, 16-mer random dsDNA library, 0.1% formaldehyde crosslink after washing; high values mean tight binding
# FLI1 = biological target: T1, FLI1 (Homo sapiens, UniProt Q01543 1-452); conditions: protein: recombinant; tags: N-terminal GST; dsDNA, one strand shown
# T1 sequence: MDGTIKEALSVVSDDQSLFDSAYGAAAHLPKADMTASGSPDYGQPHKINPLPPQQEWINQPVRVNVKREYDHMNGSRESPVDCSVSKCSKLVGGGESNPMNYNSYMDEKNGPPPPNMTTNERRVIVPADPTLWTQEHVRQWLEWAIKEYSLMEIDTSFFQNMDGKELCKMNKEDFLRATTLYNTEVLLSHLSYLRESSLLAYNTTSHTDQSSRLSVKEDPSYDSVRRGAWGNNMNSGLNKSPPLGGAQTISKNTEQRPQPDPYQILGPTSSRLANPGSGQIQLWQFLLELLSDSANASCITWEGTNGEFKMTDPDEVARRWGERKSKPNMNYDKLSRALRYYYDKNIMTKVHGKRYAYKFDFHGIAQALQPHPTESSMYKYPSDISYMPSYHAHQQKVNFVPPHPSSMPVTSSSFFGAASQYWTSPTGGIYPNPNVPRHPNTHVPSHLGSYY
# Procedure, shortened: (§1)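 A tag-only sample was pooled with DNA-barcoded human transcription factors that had been expressed in yeast as GST fusions and captured on glutathione beads. The pools were incubated for 30 min at room temperature with 200 nmole of a random double-stranded 16-mer DNA library in Tris/NaCl/DTT/glycerol buffer, then washed, crosslinked with 0.1% formaldehyde, proximity-ligated (BsaI/T4 ligase, 1 h, 37 °C), PCR-amplified and sequenced on an Illumina NextSeq500. Binding signal is each hexamer's read frequency for a factor divided by its frequency for the tag-only sample.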
# ELK1 = biological target: T2, ELK1 (Homo sapiens, UniProt P19419 1-428); conditions: protein: recombinant; tags: N-terminal GST; dsDNA, one strand shown
# T2 sequence: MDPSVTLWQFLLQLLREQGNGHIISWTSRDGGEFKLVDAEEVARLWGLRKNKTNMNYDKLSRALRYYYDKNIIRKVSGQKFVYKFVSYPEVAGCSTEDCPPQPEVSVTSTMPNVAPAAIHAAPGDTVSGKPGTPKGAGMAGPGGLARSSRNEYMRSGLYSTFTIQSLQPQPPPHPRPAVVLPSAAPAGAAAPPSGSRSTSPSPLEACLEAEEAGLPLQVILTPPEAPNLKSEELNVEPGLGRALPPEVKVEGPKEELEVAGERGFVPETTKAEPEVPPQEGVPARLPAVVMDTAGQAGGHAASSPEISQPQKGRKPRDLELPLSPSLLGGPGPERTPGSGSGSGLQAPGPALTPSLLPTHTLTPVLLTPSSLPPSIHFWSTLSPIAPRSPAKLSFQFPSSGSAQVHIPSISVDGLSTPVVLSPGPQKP
# Procedure, shortened: as §1
# GABPA = biological target: T3, GABPA (Homo sapiens, UniProt Q06546 1-454); conditions: protein: recombinant; tags: N-terminal GST; dsDNA, one strand shown
# T3 sequence: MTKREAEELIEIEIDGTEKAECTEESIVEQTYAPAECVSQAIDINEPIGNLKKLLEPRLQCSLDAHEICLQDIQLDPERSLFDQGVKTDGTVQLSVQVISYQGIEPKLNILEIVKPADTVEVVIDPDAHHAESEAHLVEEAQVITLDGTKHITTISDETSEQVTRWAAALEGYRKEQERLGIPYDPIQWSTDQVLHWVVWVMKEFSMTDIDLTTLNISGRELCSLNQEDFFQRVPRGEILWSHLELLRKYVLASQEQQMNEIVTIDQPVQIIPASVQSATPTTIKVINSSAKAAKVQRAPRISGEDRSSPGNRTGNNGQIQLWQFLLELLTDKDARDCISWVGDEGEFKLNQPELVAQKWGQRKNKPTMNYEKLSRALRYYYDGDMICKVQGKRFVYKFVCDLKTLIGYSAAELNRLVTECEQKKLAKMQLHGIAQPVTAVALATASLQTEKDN
# Procedure, shortened: as §1
# ERG = biological target: T4, ERG (Homo sapiens, UniProt P11308 1-479); conditions: protein: recombinant; tags: N-terminal GST; dsDNA, one strand shown
# T4 sequence: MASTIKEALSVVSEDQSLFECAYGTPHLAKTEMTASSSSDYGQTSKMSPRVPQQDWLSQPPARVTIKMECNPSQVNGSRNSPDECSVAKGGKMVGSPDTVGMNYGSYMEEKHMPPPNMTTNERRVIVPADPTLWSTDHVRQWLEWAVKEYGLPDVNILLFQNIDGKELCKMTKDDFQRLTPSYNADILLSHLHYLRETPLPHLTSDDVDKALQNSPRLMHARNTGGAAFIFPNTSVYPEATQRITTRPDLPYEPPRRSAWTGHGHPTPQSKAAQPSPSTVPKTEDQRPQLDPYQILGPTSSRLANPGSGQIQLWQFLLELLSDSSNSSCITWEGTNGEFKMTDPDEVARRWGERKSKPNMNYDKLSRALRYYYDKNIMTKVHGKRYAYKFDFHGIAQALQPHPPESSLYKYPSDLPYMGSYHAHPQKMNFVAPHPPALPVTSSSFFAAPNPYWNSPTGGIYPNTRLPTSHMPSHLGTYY
# Procedure, shortened: as §1
# ELF1 = ELF1 (Homo sapiens, UniProt P32519 1-619); conditions: protein: recombinant; tags: N-terminal GST; dsDNA, one strand shown
# Sequence of ELF1 (P32519 whole entry): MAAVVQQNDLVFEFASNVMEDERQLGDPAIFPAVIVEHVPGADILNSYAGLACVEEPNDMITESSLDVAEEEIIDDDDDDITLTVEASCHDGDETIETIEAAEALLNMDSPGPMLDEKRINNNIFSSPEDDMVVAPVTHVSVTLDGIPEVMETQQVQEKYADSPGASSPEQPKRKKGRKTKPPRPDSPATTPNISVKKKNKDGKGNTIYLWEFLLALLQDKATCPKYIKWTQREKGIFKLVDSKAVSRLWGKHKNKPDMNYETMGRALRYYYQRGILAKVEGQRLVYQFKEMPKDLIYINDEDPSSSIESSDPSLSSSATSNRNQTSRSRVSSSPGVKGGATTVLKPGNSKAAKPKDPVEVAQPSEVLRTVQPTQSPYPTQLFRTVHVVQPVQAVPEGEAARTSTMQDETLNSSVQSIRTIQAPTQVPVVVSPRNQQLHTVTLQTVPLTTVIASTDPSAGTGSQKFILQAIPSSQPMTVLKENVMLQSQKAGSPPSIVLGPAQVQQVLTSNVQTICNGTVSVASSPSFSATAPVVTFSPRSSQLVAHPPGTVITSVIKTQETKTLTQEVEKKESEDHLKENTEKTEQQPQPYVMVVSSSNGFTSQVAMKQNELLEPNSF
# Procedure, shortened: as §1
# EHF = biological target: T5, EHF (Homo sapiens, UniProt Q9NZC4 1-300); conditions: protein: recombinant; tags: N-terminal GST; dsDNA, one strand shown
# T5 sequence: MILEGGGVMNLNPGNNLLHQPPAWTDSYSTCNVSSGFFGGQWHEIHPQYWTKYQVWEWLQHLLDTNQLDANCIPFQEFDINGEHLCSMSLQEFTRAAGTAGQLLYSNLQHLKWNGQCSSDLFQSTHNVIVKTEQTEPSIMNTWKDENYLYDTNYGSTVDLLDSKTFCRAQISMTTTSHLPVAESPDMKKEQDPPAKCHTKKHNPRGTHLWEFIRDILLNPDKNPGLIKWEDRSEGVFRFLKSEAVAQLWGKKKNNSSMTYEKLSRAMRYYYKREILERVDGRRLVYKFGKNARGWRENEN
# Procedure, shortened: as §1
# SPI1 = SPI1 (Homo sapiens, UniProt P17947 1-270); conditions: protein: recombinant; tags: N-terminal GST; dsDNA, one strand shown
# Procedure, shortened: as §1
# SPIB = SPIB (Homo sapiens, UniProt Q01892 1-262); conditions: protein: recombinant; tags: N-terminal GST; dsDNA, one strand shown
# Sequence of SPIB (Q01892 whole entry): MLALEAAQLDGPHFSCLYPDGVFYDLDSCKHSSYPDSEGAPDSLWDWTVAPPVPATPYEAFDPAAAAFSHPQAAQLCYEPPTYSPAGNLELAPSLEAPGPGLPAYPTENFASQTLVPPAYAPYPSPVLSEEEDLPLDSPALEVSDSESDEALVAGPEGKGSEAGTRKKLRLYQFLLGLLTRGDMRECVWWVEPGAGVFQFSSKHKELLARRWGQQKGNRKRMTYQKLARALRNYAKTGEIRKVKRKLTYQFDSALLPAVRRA
# Procedure, shortened: as §1
# ELK3 = biological target: T6, ELK3 (Homo sapiens, UniProt P41970 1-407); conditions: protein: recombinant; tags: N-terminal GST; dsDNA, one strand shown
# T6 sequence: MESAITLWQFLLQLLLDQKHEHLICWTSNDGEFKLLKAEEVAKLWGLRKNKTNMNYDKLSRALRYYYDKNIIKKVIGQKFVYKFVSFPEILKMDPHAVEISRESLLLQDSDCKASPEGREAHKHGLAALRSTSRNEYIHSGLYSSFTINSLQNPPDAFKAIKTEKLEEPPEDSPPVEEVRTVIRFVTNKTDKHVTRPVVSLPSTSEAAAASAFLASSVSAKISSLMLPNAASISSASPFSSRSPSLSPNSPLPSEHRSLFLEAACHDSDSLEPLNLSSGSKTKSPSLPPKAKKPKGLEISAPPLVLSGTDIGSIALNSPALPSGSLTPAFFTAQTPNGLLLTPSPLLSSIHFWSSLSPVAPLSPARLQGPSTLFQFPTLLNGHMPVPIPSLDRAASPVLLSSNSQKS
# Procedure, shortened: as §1
# FEV = biological target: T7, FEV (Homo sapiens, UniProt Q99581 1-238); conditions: protein: recombinant; tags: N-terminal GST; dsDNA, one strand shown
# T7 sequence: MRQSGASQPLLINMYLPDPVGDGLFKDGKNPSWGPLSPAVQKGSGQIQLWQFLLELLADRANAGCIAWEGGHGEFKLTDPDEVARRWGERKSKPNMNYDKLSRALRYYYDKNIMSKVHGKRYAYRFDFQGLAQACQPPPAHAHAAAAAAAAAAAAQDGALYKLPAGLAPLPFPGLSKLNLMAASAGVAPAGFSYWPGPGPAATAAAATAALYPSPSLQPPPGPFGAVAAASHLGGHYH
# Procedure, shortened: as §1
# ETV5 = ETV5 (Homo sapiens, UniProt P41161 1-510); conditions: protein: recombinant; tags: N-terminal GST; dsDNA, one strand shown
# Sequence of ETV5 (P41161 whole entry): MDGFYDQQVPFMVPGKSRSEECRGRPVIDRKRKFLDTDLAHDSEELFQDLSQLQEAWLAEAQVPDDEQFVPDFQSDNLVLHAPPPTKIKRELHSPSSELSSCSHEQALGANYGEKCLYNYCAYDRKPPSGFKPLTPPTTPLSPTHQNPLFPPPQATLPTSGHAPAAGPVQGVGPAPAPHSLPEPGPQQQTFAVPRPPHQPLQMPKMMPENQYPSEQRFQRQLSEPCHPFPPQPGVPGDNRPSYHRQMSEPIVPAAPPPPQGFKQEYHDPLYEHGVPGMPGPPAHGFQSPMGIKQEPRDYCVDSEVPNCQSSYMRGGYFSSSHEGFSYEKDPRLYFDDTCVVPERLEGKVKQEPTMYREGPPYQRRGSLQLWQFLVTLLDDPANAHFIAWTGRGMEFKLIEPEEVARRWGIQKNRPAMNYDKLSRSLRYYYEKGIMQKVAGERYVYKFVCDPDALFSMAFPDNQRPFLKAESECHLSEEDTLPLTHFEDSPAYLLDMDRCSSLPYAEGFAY
# Procedure, shortened: as §1
# HSF1 = HSF1 (Homo sapiens, UniProt Q00613 1-529); conditions: protein: recombinant; tags: N-terminal GST; chain copies: 3; dsDNA, one strand shown
# Sequence of HSF1 (Q00613 whole entry): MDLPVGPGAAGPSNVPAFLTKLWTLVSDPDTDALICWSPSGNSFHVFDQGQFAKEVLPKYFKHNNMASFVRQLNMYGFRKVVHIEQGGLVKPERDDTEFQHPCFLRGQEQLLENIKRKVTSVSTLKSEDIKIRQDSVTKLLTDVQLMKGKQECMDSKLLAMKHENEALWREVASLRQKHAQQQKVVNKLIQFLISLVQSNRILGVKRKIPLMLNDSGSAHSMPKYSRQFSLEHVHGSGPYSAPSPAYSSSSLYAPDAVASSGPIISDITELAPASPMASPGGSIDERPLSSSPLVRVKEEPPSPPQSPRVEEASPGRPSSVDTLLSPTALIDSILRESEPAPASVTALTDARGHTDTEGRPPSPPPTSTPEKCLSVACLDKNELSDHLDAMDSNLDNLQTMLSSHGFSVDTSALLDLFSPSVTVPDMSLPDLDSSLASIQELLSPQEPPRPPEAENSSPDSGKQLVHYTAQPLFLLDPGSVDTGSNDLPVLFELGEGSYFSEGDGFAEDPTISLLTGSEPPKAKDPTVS
# Procedure, shortened: as §1
# SPIC = biological target: T8, SPIC (Homo sapiens, UniProt Q8N5J4 1-248); conditions: protein: recombinant; tags: N-terminal GST; dsDNA, one strand shown
# T8 sequence: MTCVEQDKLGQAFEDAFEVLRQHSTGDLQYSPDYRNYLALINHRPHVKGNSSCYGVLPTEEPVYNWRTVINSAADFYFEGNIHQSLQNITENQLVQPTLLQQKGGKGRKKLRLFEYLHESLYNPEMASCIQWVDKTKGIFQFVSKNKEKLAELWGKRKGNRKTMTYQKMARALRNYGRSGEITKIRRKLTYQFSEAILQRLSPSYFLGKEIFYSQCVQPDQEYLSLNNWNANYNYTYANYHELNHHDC
# Procedure, shortened: as §1
# ELF4 = ELF4 (Homo sapiens, UniProt Q99607 1-663); conditions: protein: recombinant; tags: N-terminal GST; dsDNA, one strand shown
# Sequence of ELF4 (Q99607 whole entry): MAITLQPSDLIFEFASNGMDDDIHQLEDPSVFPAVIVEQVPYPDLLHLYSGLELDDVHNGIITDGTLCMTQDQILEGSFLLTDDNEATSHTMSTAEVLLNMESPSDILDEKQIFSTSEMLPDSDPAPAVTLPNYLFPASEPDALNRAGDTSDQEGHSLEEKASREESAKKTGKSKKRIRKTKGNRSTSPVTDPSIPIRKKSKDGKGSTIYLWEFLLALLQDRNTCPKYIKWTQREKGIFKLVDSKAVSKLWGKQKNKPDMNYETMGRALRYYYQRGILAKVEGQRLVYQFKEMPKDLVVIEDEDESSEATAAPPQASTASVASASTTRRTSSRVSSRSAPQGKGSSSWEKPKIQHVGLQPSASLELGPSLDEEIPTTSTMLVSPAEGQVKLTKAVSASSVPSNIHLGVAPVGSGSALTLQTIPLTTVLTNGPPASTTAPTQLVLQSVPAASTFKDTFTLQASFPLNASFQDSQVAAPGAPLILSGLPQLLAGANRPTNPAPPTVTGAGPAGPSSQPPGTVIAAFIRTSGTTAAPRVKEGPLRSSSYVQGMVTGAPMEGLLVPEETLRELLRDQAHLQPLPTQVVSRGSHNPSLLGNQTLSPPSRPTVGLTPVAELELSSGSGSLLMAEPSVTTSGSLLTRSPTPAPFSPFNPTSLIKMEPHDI
# Procedure, shortened: as §1
# ELK4 = biological target: T9, ELK4 (Homo sapiens, UniProt P28324-2 1-405); conditions: protein: recombinant; tags: N-terminal GST; dsDNA, one strand shown
# T9 sequence: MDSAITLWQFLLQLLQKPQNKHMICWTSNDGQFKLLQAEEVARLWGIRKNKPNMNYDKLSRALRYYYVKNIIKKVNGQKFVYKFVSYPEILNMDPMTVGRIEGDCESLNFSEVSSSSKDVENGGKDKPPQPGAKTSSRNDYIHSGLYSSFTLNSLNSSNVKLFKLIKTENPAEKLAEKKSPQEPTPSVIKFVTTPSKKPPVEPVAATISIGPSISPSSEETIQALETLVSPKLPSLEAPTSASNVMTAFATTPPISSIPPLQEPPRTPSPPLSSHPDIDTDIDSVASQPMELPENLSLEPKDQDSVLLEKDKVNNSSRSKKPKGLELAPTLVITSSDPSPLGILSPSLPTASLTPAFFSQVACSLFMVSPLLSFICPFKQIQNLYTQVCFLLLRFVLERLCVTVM
# Procedure, shortened: as §1
# ETV2 = biological target: T10, ETV2 (Homo sapiens, UniProt O00321 1-342); conditions: protein: recombinant; tags: N-terminal GST; dsDNA, one strand shown
# T10 sequence: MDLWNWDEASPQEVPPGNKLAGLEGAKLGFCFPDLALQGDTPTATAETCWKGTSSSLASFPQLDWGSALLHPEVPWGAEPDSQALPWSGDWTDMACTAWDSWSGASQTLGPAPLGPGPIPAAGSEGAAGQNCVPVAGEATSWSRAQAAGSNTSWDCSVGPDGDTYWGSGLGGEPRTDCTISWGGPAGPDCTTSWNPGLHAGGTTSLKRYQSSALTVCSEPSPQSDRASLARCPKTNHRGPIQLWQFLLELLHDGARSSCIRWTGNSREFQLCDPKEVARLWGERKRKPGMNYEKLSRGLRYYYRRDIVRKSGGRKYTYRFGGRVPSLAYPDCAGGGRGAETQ
# Procedure, shortened: as §1
# ELF3 = biological target: T11, ELF3 (Homo sapiens, UniProt P78545 1-371); conditions: protein: recombinant; tags: N-terminal GST; dsDNA, one strand shown
# T11 sequence: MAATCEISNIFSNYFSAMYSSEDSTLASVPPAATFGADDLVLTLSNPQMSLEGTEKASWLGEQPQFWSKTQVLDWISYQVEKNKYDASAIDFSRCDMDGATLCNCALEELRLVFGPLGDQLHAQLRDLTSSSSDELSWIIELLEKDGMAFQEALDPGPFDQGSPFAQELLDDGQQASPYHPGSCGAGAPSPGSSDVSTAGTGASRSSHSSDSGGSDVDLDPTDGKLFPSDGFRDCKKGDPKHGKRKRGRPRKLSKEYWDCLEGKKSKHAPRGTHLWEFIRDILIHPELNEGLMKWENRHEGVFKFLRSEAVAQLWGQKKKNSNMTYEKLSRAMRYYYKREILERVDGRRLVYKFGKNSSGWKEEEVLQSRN
# Procedure, shortened: as §1
# CRX = CRX (Homo sapiens, UniProt O43186 1-299); conditions: protein: recombinant; tags: N-terminal GST; dsDNA, one strand shown
# Sequence of CRX (O43186 whole entry): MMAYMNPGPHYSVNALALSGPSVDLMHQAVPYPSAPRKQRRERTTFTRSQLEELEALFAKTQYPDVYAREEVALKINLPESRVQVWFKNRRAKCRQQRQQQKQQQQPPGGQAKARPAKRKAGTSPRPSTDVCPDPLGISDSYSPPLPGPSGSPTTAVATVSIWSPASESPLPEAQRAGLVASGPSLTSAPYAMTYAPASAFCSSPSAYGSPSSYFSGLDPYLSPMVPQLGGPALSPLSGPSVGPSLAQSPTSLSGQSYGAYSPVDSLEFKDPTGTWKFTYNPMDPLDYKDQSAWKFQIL
# Procedure, shortened: as §1
# ETV1 = ETV1 (Homo sapiens, UniProt P50549 1-477); conditions: protein: recombinant; tags: N-terminal GST; dsDNA, one strand shown
# Sequence of ETV1 (P50549 whole entry): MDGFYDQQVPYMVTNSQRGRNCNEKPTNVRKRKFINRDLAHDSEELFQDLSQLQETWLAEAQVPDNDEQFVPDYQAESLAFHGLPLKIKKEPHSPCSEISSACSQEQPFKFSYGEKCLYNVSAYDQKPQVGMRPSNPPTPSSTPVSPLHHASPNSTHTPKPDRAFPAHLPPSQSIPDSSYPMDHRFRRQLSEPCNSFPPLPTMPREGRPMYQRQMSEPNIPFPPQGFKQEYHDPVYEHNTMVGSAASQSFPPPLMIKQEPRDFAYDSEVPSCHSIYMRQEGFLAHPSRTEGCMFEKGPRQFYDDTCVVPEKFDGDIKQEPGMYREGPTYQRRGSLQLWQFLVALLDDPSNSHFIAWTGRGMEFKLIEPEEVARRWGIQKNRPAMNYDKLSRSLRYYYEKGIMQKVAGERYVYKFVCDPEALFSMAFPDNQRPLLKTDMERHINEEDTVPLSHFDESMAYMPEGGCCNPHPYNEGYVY
# Procedure, shortened: as §1
sequence,measurement,setting,value
CCCGTA,binding signal,FLI1,"1.14 fold enrichment (6-mer frequency, TF over GST control)"
same,binding signal,ELK1,"1.11 fold enrichment (6-mer frequency, TF over GST control)"
same,binding signal,GABPA,"1.2 fold enrichment (6-mer frequency, TF over GST control)"
same,binding signal,ERG,"1.2 fold enrichment (6-mer frequency, TF over GST control)"
same,binding signal,ELF1,"1.25 fold enrichment (6-mer frequency, TF over GST control)"
same,binding signal,EHF,"1.24 fold enrichment (6-mer frequency, TF over GST control)"
same,binding signal,SPI1,"1.19 fold enrichment (6-mer frequency, TF over GST control)"
same,binding signal,SPIB,"1.14 fold enrichment (6-mer frequency, TF over GST control)"
same,binding signal,ELK3,"1.32 fold enrichment (6-mer frequency, TF over GST control)"
same,binding signal,FEV,"1.16 fold enrichment (6-mer frequency, TF over GST control)"
same,binding signal,ETV5,"1.25 fold enrichment (6-mer frequency, TF over GST control)"
same,binding signal,HSF1,"1.22 fold enrichment (6-mer frequency, TF over GST control)"
same,binding signal,SPIC,"1.31 fold enrichment (6-mer frequency, TF over GST control)"
same,binding signal,ELF4,"1.16 fold enrichment (6-mer frequency, TF over GST control)"
same,binding signal,ELK4,"1.21 fold enrichment (6-mer frequency, TF over GST control)"
same,binding signal,ETV2,"1.3 fold enrichment (6-mer frequency, TF over GST control)"
same,binding signal,ELF3,"1.14 fold enrichment (6-mer frequency, TF over GST control)"
same,binding signal,CRX,"1.17 fold enrichment (6-mer frequency, TF over GST control)"
same,binding signal,ETV1,"1.16 fold enrichment (6-mer frequency, TF over GST control)"
